Reference: ChEMBL document CHEMBL3988442, “University of Dundee, Small-Polar-MMV Screening Library” (2021)
For some assays here: Measured potencies and affinities stand elsewhere.

Columns and labels:
Parameters in all cases: scale not given: direction of the effect not stated beside the values
[1] = biological target: Protein translocase subunit SecA (Escherichia coli (strain K12)) (UniProt P10408); test: Assay to Identify E. coli SecA ATPase Inhibitors; type: functional; settings: 30 µM
[2] = biological target: T1, Ubiquitin-activating enzyme e1, putative (Leishmania donovani (strain BPK282A1)) (UniProt E9BSI1); test: Leishmania donovani Ubiquitin Activating Enzyme (LdE1); type: functional; settings: 30 µM
T1 sequence (whole entry): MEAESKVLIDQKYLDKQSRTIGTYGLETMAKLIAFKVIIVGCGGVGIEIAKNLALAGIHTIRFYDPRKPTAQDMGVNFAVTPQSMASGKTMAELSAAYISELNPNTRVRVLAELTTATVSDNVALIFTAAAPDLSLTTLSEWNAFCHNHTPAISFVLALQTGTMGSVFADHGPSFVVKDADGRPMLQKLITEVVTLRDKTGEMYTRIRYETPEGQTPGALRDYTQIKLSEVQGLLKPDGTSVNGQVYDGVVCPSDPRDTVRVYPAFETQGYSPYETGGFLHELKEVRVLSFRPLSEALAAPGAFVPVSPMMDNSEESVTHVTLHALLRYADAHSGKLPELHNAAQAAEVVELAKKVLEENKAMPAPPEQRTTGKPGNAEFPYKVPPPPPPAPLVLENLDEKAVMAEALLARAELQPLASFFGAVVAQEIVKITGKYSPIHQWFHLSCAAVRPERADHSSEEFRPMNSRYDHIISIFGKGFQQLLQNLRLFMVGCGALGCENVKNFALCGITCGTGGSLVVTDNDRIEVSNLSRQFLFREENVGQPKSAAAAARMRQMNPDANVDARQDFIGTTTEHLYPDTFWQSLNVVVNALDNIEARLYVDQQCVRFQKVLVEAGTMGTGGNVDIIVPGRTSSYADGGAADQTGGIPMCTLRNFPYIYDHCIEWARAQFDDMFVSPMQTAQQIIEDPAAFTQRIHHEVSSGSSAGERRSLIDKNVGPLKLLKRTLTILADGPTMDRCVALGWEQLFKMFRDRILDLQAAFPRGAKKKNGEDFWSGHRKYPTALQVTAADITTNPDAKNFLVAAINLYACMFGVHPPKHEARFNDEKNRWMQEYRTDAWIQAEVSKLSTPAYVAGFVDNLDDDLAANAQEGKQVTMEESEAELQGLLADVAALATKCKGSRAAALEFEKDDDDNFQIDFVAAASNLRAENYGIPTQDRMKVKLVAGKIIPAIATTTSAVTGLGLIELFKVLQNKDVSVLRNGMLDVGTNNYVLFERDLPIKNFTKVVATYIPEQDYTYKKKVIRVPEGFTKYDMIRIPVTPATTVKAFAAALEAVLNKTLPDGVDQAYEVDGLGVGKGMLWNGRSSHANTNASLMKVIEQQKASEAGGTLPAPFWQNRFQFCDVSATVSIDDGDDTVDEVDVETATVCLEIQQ

[3] = biological target: Sialic acid-binding Ig-like lectin 9 (Homo sapiens) (UniProt Q9Y336); test: Hs-Siglec9 ALPHAscreen SOP 20170721; settings: 10 µM
Trypanosoma cruzi = test: Trypanosoma cruzi phosphomannomutase and mannose-1-phosphate guanylyltransferase assay; type: functional; settings: 10 µM
[4] = biological target: T2, Arginase-2, mitochondrial (Homo sapiens) (UniProt P78540); test: in vitro enzyme assay to detect the production of urea directly proportional to the activity of Arginase II; type: functional; settings: 33.3 µM; note: in the data most compounds retested in dose-response had high values
T2 sequence (whole entry): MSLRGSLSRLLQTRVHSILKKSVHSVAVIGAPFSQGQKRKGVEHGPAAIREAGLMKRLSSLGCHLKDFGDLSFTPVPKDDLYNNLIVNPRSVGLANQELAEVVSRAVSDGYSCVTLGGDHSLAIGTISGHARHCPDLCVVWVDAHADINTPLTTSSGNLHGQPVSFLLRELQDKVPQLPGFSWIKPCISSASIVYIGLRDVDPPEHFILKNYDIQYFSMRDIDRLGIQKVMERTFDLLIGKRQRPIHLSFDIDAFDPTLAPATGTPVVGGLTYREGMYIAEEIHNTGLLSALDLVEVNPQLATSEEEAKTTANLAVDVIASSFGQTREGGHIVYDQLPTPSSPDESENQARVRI

[5] = biological target: T3, Proteasome subunit beta (Trypanosoma cruzi) (UniProt O96673); test: Trypanosoma cruzi proteasome chymotrypsin-like activity (TcProtChymo) assay.; note: in the data most compounds retested in dose-response had high values; type: functional; settings: 9.37 µM
T3 sequence (whole entry): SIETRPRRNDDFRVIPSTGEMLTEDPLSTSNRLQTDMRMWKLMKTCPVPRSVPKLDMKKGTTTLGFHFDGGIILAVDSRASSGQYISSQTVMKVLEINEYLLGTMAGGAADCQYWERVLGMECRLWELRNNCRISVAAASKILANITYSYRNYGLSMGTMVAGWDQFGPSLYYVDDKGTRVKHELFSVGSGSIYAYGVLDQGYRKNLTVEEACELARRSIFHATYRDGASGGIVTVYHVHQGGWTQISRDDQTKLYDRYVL

Homo sapiens = organism: Homo sapiens; test: To identify inhibition of the IFN signalling (Jak-Stat) pathway via expression of an eGFP reporter gene under the control of an IFN-stimulated response element (ISRE) containing MxA promoter.; type: functional; settings: 30 µM
[6] = biological target: T4, Tyrosyl-tRNA synthetase, putative (Trypanosoma cruzi (strain CL Brener)) (UniProt Q4DSP6); test: Trypanosoma cruzi tyrosyl tRNA synthetase (TcYRS) _High Tyrosine SOP; type: functional; settings: 30 µM; note: in the data most compounds retested in dose-response had high values
T4 sequence (whole entry): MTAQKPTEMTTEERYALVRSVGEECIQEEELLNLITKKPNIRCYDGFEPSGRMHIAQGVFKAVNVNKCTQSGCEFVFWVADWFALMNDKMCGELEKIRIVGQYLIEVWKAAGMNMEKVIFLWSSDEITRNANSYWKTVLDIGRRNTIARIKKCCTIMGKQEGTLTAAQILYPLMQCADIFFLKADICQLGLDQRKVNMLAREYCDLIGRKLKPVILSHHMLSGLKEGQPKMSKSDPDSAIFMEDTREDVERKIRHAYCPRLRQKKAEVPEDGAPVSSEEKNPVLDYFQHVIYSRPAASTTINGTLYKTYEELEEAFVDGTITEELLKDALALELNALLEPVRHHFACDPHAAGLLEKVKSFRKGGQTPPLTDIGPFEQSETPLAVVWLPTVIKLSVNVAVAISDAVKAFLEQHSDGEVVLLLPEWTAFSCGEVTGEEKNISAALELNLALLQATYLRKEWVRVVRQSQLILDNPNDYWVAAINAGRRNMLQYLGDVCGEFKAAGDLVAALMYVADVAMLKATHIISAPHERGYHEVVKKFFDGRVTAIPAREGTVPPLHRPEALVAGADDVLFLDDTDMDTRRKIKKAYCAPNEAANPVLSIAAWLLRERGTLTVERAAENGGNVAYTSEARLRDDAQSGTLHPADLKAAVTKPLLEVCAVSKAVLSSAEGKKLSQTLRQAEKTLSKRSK

[7] = biological target: T4, Tyrosyl-tRNA synthetase, putative (Trypanosoma cruzi (strain CL Brener)); test: Trypanosoma cruzi tyrosyl tRNA synthetase (TcYRS) SOP; type: functional; settings: 30 µM
[8] = biological target: Chromo domain-containing protein 1 (Saccharomyces cerevisiae (strain ATCC 204508 / S288c) (Baker's yeast)) (UniProt P32657); test: ScCHD-1 Enzyme Inhibition Assay; type: functional; settings: 30 µM; note: in the data most compounds retested in dose-response had high values
Sequence of Chromo domain-containing protein 1 (Saccharomyces cerevisiae (strain ATCC 204508 / S288c) (Baker's yeast)) (P32657 whole entry, the tested form may be a part): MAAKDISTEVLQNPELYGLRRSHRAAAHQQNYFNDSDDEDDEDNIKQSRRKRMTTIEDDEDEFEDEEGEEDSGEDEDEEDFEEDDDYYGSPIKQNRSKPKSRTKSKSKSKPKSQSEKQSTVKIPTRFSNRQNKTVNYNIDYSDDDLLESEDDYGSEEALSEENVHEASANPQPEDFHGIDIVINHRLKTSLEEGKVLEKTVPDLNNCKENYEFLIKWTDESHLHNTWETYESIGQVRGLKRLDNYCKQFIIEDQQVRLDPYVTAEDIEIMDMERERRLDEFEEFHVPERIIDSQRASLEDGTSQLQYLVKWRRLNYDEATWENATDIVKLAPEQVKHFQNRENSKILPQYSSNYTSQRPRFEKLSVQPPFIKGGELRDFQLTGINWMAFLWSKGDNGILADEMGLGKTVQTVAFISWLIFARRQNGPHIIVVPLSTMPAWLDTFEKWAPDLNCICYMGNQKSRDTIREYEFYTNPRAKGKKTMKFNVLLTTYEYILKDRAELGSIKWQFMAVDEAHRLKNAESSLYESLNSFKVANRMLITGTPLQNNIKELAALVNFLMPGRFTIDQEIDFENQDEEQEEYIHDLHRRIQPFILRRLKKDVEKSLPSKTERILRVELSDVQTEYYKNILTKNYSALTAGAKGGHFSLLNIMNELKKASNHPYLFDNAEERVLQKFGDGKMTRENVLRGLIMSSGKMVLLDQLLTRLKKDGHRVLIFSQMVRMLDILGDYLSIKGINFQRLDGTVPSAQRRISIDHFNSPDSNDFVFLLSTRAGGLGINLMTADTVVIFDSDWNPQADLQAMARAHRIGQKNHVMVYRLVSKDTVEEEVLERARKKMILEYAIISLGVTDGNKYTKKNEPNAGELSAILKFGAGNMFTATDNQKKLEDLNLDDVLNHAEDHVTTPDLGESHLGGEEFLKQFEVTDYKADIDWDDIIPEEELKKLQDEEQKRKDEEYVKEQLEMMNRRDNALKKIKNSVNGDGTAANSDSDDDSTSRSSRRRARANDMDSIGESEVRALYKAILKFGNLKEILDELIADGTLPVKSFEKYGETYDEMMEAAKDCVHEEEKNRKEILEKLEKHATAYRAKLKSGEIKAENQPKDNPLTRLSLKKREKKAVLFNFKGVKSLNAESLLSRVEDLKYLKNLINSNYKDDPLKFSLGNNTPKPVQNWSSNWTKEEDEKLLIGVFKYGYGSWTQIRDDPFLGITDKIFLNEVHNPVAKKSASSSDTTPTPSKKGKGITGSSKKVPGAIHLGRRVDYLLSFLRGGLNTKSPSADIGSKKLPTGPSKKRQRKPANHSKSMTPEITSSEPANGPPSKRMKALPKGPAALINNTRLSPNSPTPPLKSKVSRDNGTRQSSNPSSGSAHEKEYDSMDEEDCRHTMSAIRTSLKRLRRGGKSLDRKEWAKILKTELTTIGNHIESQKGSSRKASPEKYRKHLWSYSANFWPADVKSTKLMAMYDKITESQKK

Sequence of Protein translocase subunit SecA (Escherichia coli (strain K12)) (P10408 whole entry): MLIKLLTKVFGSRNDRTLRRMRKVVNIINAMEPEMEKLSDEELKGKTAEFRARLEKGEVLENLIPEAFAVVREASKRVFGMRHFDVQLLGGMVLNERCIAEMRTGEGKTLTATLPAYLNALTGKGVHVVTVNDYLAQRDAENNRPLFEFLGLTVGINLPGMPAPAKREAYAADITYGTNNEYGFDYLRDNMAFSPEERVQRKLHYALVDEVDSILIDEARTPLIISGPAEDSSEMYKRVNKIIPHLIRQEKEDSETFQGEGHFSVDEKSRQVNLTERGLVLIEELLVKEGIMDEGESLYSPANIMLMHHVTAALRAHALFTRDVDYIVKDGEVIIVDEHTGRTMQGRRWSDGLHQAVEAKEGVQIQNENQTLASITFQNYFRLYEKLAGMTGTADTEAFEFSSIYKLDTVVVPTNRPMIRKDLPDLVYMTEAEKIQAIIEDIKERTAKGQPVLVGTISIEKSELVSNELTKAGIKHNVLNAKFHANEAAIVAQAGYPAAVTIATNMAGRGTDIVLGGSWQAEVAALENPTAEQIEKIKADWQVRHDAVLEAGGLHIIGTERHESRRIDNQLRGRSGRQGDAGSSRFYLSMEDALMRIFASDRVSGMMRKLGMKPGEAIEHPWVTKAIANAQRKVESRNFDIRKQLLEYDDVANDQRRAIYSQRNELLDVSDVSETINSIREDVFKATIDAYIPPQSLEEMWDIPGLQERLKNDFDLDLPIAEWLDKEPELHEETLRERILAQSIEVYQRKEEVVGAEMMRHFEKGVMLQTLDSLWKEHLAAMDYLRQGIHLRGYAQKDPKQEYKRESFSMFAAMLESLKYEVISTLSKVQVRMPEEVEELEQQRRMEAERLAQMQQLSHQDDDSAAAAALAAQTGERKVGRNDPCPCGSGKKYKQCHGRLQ
Sequence of Sialic acid-binding Ig-like lectin 9 (Homo sapiens) (Q9Y336 whole entry): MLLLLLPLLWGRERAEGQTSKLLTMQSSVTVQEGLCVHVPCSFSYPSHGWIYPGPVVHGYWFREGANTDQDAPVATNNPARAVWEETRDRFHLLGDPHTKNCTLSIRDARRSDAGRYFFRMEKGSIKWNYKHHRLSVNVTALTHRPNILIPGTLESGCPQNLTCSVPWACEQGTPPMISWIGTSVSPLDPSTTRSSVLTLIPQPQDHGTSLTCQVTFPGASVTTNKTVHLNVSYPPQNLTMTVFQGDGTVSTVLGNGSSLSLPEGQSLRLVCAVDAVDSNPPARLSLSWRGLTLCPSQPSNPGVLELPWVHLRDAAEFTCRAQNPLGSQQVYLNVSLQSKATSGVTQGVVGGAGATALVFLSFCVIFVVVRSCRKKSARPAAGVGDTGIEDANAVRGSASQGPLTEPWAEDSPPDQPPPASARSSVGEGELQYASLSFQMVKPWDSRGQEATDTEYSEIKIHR

Compound | Percent Effect [1] [%] | Percent Effect [2] [%] | Percent Effect [3] [%] | Percent Effect (Trypanosoma cruzi) [%] | Percent Effect [4] [%] | Percent Effect [5] [%] | Percent Effect (Homo sapiens) [%] | Percent Effect [6] [%] | Percent Effect [7] [%] | Percent Effect [8] [%]
CS(=O)(=O)N1CCC(NC(=O)COc2ccc(Cl)c(Cl)c2)CC1 | -0.592 | 15.6 | -0.737 | -2.24 | -2.66 | 3.86 | 10.2 | 13.7 | 28.2 | -8.55
COc1cc(CNC(=O)C2CC(=O)N(C(C)C)C2)ccn1 (stereo not given) | -1.79 | 10.3 | -1.27 | -1.22 | 2.05 | 12.7 | 24.4 | 3.35 | 10.8 | -3.72
COCCN1CC[C@]2(CN(C(=O)c3cccs3)C[C@H]2C)C1=O | 0.25 | 1.3 | 1.96 | -0.938 | -0.457 | 9.7 | 0.303 | 0.966 | 0 | 0.0651
Cc1ccccc1-c1noc(CN2CCn3c(nnc3C3CC3)C2)n1 | -6.21 | -25.6 | -13.3 | -3.1 | -0.41 | 5.21 | 15.8 | 0.478 | 1.21 | -7.86
COCCN1C(=O)CCC12CCN(C(=O)NC(C)C)CC2 | -5.46 | 3.9 | -2.04 | -0.938 | -0.457 | -2.66 | 19.9 | 1.93 | -10 | -3.15
Fc1ccccc1Cc1noc(CN2CCCC(CN3CCCC3)C2)n1 (stereo not given) | -7.22 | -2.7 | 4.23 | 7.86 | -2.45 | 3.08 | -6.53 | 6.92 | 12.2 | -3.21
Cc1ccc(C(=O)N2CCN(CCC(C)(C)C)CC2)c(=O)[nH]1 | -4.94 | 5.13 | 4.25 | -0.845 | -0.82 | -1.79 | 12 | 3.35 | 1.21 | 1.43
CCOC1COC2(CCN(Cc3ccc4c(c3)OCO4)CC2)C1 (stereo not given) | -2.81 | 19.5 | 5.28 | -1.13 | 3.65 | 5.06 | 17.9 | 8.7 | 12.5 | -4.64
Cn1cc(C(=O)NC2CCN(Cc3ccn(C)c(=O)c3)CC2)cn1 | -0.0592 | -7.69 | -4.2 | -1.41 | 4.51 | 3.67 | 26.8 | -1.44 | -3.61 | -4.65
O=C(Cn1cc(-c2ccccc2)ncc1=O)Nc1nnc[nH]1 | -1.82 | 8.11 | 4.37 | 2.42 | 8.74 | 20.4 | -1.74 | 6.92 | 19.5 | 83.7
COc1ccc(C(C)NC(=O)Cn2ccc(=O)n(C)c2=O)cc1OC (stereo not given) | -2.49 | 7.79 | 11 | -2.8 | 3.48 | 9.65 | 17.1 | 8.82 | 18.8 | -4.91
Cn1cc(N2CC3(COCCN(Cc4ccsc4)C3)OCC2=O)cn1 (stereo not given) | -9.04 | -1.3 | 10.7 | -1.46 | 0.405 | 2.21 | 6.9 | 4.74 | -5.13 | 2.44
Cc1cnn(CC2CN(CC(=O)NCc3ccccn3)CCO2)c1 (stereo not given) | -3.5 | 8 | 4.57 | 4.62 | -4.88 | 5.17 | 2.48 | 3.68 | 10.3 | -8.5
CCN1CCN(c2ccc(CNC(=O)c3c(C)noc3C)cn2)CC1 | -1.13 | 21.3 | -5.5 | 3.01 | 2.66 | 23.8 | 1.82 | 1.58 | 15.4 | -14.6
CN(C)CCOCC1CN(Cc2ccsc2)Cc2ccnn2C1 (stereo not given) | -2.84 | -1.3 | 1.33 | -3.41 | -1.62 | 2.21 | -1.71 | 1.58 | 2.56 | 0.0554
COCCN1CC(C(=O)NCc2ccnc(-n3cccn3)c2)CC1=O (stereo not given) | -3.79 | -5.13 | -5.84 | -1.22 | 3.28 | -1.79 | 23.2 | -2.39 | -3.61 | 6.47
CN1CCC/C1=N\S(=O)(=O)c1ccc(NC(=O)c2cccs2)cc1 | 0.351 | 15.6 | -0.824 | 3.73 | -3.48 | 12.5 | 8.73 | 7.84 | 21.2 | -10.9
O=C(Nc1cccnc1)[C@H]1C[C@H]2OCC[C@H]2N(C(=O)c2ccsc2)C1 | -4.32 | 11.7 | 13 | 4.58 | 17 | 10.5 | -7.28 | 4.74 | 12.8 | 18.5
Cn1ccc2ccc(C(=O)N3CCN(C(=O)N4CCOCC4)CC3)cc21 | -5.67 | 24.3 | 12.2 | 9.6 | 3.85 | 13.2 | 14.4 | 9.04 | 17.1 | -1.13
c1cnn(CCNCc2csc(-c3ccsc3)n2)c1 | -6.54 | -12.8 | -10.8 | -5.92 | -1.23 | 20.6 | 24.6 | -6.22 | -1.21 | 0.287
COc1ccc2c(c1)OC1(CCN(Cc3ccc(F)cc3)CC1)CC2=O | -2.19 | 14.3 | -1.29 | 2.63 | 2.74 | 9.36 | 24.9 | 2.9 | 2.5 | -12.1
Cc1ncccc1NC(=O)C1=NOC2(CCN(Cc3nccs3)C2)C1 (stereo not given) | -7.98 | -14.3 | 2.46 | -0.682 | 4.45 | 17.7 | -6.55 | 6.84 | 15.4 | 5.53
Cc1cc(C)c(OCC(=O)NS(=O)(=O)c2c(C)noc2C)c(C)c1 | -3.67 | -2.56 | -14.2 | 5.54 | 1.23 | 1.11 | 7.01 | 1.44 | 10.8 | 1.12
